Inhibition data for 26 molecules are collected here from PubChem BioAssay AID793 (The Scripps Research Institute Molecular Screening Center, 2007).

Hit rate of the full screen: of about 140,000 compounds, about 1,400 (1%) were called active. The sample holds actives, similar compounds and a random draw of the others, so the mix is not that of the screen. Rule as the data show it: active = inhibition above about 17%; inactive = the rest.

In the assay the target is Neuropeptide Y receptor type 2 (Homo sapiens) (UniProt P49146). Put plainly: NPY-Y2 receptor antagonists, primary screen, cell-based (AID 793).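 Also: 0% = vehicle with agonist challenge and 100% = reference antagonist with challenge.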 Particulars: NPY-Y2 expressing cells, antagonist mode; at 2.7 µM; hits give high values.
Neuropeptide Y receptor type 2 (Homo sapiens), sequence (P49146 whole entry, looked up): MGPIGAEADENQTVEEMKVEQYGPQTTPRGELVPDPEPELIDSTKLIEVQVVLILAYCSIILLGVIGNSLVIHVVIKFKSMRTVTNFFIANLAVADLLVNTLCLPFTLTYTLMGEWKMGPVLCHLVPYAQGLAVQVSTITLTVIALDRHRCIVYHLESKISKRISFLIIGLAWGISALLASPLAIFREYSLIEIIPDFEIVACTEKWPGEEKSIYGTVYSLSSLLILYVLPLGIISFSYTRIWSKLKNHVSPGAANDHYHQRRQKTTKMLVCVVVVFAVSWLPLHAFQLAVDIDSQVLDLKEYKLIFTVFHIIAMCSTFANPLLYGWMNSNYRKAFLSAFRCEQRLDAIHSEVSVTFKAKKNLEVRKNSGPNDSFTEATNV
For the molecule `O=C(c1ccc(CSc2ccccc2)cc1)N1CCCCCC1`, the inhibition (as a rule, the relative decrease from the control value, in per cent) is 4.41% (inactive).

In the case of `COC(=O)C(NC(=O)c1ccc(OC)cc1)(Nc1ncc(S(=O)(=O)c2ccc([N+](=O)[O-])cc2)s1)C(F)(F)F` (stereo unspecified), the inhibition is 0.75% (inactive). As to `COc1ccc(-c2csc3ncnc(Oc4ccc5c(C)cc(=O)oc5c4)c23)cc1`, the inhibition was 6.66% (inactive).

As to `CCOc1ccc(NC(=S)NC(=O)/C=C/c2ccc(OC)cc2)c([N+](=O)[O-])c1`, the inhibition was 0.55% (inactive).

On to `N#Cc1c(N)nc2c3c(sc(=N)c2c1N)NC(=O)CC3c1ccccc1Cl` (stereo unspecified), for which the inhibition was 1.65% (inactive). Next, `CCCCNC(=O)c1onc(CSc2cccc(OC)c2)c1C(=O)O`: 28% (active). The result for `CCOC(=O)Cc1csc(SCC(=O)NC(C)C23CC4CC(CC(C4)C2)C3)n1` (stereo unspecified) reads 5.04% (inactive). The result for `CCCCCNC(=O)Cc1ccc(OC)cc1` reads 20.3% (active); that for `CC1CN(S(=O)(=O)c2ccc(C(=O)Nc3sccc3C(N)=O)cc2)CC(C)O1` (stereo unspecified), -0.61% (inactive). On to `COc1ccc(-c2nn(-c3ccccc3)cc2C(=O)Nc2nccs2)cc1OC`, for which the inhibition was 17.6% (active). The result for `COC(=O)C1NN=C(C(=O)c2ccc(Br)cc2)C1c1cccc(Br)c1` (stereo unspecified) reads 0.05% (inactive); that for `CCOC(=O)C1=C(C)NC(=O)NC1c1ccccc1` (stereo unspecified), 0.94% (inactive). As for `CCOc1ccc(NC(=O)CSc2nc3ccccc3c(=O)n2Cc2cccs2)cc1`, the inhibition was 1.51% (inactive). As for `CCOc1ccc(S(=O)(=O)NCC2CCCO2)cc1` (stereo unspecified), the inhibition was 2.22% (inactive). On to `CCCC(C)C(=O)OCC(=O)Nc1c(Br)cc(C)cc1Br` (stereo unspecified), for which the inhibition was 3.68% (inactive).

On to `O=C(CC(O)(C(F)(F)F)C(F)(F)F)Nc1ccc(Cl)c(Cl)c1`, for which the inhibition was 24.4% (active). For the molecule `CCOC(=O)COc1ccc([N+](=O)[O-])cc1`, the inhibition was 1.59% (inactive). The result for `COc1ccc(NC(=O)c2cccc(NC(=O)c3ccco3)c2)c(OC)c1` reads 3.21% (inactive); that for `CCN(CC)S(=O)(=O)c1cccc(-c2n[nH]c(=S)n2/N=C/c2ccc(C(=O)OC)cc2)c1`, -0.07% (inactive). The result for `Cc1ccc(NC(=O)CC2S/C(=N/N=C3\CCCc4ccccc43)NC2=O)cc1` (stereo unspecified) reads -0.03% (inactive); that for `CCCc1[nH]nc2c1C(C1CC=CCC1)C(C#N)=C(N)O2` (stereo unspecified), 2.32% (inactive); that for `CCOc1ccc(S(=O)(=O)NCCSc2ccccc2)cc1`, 20.6% (active).

Consider `CCOc1ccccc1NC(=O)CCc1ccc(C)o1`, for which the inhibition was 1.25% (inactive).

Take `COc1ccc(C2c3c(C)nn(-c4ccccc4)c3NC(=O)N2c2ccccc2)cc1` (stereo unspecified): the inhibition is 0.06% (inactive). On to `O=C(Nc1nnc(SCc2ccc(Cl)cc2Cl)s1)C1COc2ccccc2O1` (stereo unspecified), for which the inhibition is -1.05% (inactive). The result for `CCc1cccc(NC(=O)CCC(=O)O)c1` reads 1.58% (inactive).
